ALDH1A1 block – qHTS Assay for Inhibitors of Aldehyde Dehydrogenase 1 (ALDH1A1). Aldehyde dehydrogenase 1A1 (Homo sapiens), P00352. Purified ALDH1A1, NADH fluorescence, propionaldehyde substrate. Potency, µM (highest dose often 75.3 µM), inactives show top-dose activity, negative = inhibition, usual class: inhibitors. 7.3% of 220,000 active. AID 1030, 2008; active means well fitted inhibition curve with a large enough effect, not every such curve was filed as active; inconclusive means small, poorly fitted or top-dose-only effect, or another doubt; inactive means no such curve, though single readings can be large or run the other way;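 further: plate controls were no enzyme wells and a reference inhibitor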
Gal4-VP16 FLuc – VP16 counterscreen qHTS for inhibitors of ROR gamma transcriptional activity | Drosophila S2 Gal4-VP16 UAS-luciferase, luminescence, 20 h | Potency, µM (doses to about 53.6 µM), without a hit: at the top dose activity, negative = inhibition, most hits filed as inhibitors | 3.5% of 310,000 active | AID 2546, 2010;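 further: Gal4-VP16 expression switched on by copper sulfate through the metallothionein promoter; nearly all actives have a fitted effect of over 50% in size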
PLK1 PBD block – qHTS for Inhibitors of PLK1-PDB (polo-like kinase 1 - polo-box domain): Primary Screen; Plk1 PBD binding of FITC phosphopeptide, fluorescence polarization; Potency, µM, for the others: max response, negative = inhibition, usual class: inhibitors; 2.8% of 360,000 active; further: series mostly up to about 57 µM; nearly all actives have a fitted effect of over 65% in size
Target sequence (P53350 whole entry, looked up, the tested form may be a part): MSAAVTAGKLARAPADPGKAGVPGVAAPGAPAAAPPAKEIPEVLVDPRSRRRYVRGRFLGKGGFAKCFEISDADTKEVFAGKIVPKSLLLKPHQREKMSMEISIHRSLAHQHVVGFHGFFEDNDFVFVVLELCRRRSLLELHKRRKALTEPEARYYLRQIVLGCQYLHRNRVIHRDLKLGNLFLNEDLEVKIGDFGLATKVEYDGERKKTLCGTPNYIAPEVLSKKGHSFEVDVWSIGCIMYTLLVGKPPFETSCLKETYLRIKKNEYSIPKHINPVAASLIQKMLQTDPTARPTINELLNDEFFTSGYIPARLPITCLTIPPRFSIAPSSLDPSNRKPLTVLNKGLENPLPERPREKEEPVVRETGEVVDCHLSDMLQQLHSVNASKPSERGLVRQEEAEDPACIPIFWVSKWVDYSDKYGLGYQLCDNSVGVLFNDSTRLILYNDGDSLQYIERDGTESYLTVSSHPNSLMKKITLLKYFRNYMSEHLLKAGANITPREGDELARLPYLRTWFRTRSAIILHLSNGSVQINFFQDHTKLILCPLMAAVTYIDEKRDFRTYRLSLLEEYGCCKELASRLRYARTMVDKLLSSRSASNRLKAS
Sfp inh – qHTS Assay for Inhibitors of Bacillus subtilis Sfp phosphopantetheinyl transferase (PPTase). 3.5% of 310,000 active. 4'-phosphopantetheinyl transferase ffp (Bacillus subtilis), Q9F4F7. Potency, µM, without a hit: largest response in the series, negative = inhibition, usual class: inhibitors. Biochemical Sfp PPTase activity, qHTS;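 further: the enzyme is Sfp with the accession as filed and its product quenches rhodamine fluorescence; 0% = enzyme reaction without inhibitor and -100% = no enzyme wells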
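Buffer: 50 mM Hepes-Na pH 7.6, 10 mM MgCl2, 0.01% Nonidet P-40, 0.01% BSA. Enzyme 15 nM, pre-exposed to compound 15 min; substrates then added and fluorescence change tracked over 30 min.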
RORg inh – qHTS for inhibitors of ROR gamma transcriptional activity; AID 2551, 2010; Potency, µM (series often up to 53.6 µM), for inactives: at the highest dose activity change, negative = inhibition, hits mostly inhibitors; 5.4% of 310,000 active; Drosophila S2 Gal4-RORgamma UAS-luciferase reporter, 20 h; Nuclear receptor ROR-gamma (Mus musculus), P51450; further: nearly all actives have a fitted effect of over 60% in size
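Schneider cells (Drosophila), stable Gal4 DBD–ROR gamma + UAS-luc; 1 hr cmpd preincubation; Cu2+ induction 700 uM final; 20 hr ambient; luminescence.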
An asterisk follows results filed as active; ? = inconclusive; / = no result shown; [ ] = dose if it differs, or a comment. In the library only some 12% were active in any assay of this set; here they are far more common. Unless noted, the call rests on the fitted dose curve; in most records, active means well fitted curve in the direction sought with a large enough effect; inconclusive means small, poorly fitted or top-dose-only effect, or another doubt; inactive means no such curve, though single readings can be large; an effect the other way counts as inactive or inconclusive. Unless noted, on the % scale 0 is the no-effect control and ±100 the full control effect; potency means the concentration at half of the fitted maximal effect.

SMILES	ALDH1A1 block	Gal4-VP16 FLuc	PLK1 PBD block	Sfp inh	RORg inh
Cc1cc(C)c2sc(NNC(=O)C3COc4ccccc4O3)nc2c1 (stereo not given)	-2%	18µM*	4%	-10%	2.8µM*
COc1ccc(N2C(=O)C(Cl)=C(Nc3ccccc3OC)C2=O)cc1	-2%	13%	2%	-9%	?
CCc1cccc(C)c1NC(=O)Nc1c(Br)cnn1C	/	-2%	-8%	6%	-8%
Cc1[nH]n2c(=O)c3c(nc2c1-c1cccc2ccccc12)CCC3	10%	?	-4%	14%	13µM*
O=C(CCc1ccccc1)NNC(=S)NC(=O)c1ccc(Cl)cc1	11µM*	11µM*	-27%	50µM*	13µM*
COc1ccc(-c2cc3nc4n(c(=O)c3s2)CCC4)cc1	?	1.6µM*	-6%	17%	?
O=C(O)c1cccc(CN2C(=O)SC(Nc3ccccc3)C2=O)c1 (stereo not given)	7.1µM*	-7%	-17%	-28%	2%
C=CCn1c(N)cc(=O)nc1SCC(=O)N1CCN(c2ccc(F)cc2)CC1	14µM*	3%	-7%	13%	-16%
CCNC(=O)NC(=O)C(C)Sc1nc2ccccc2c(=O)n1-c1cccnc1 (stereo not given)	/	-2%	2%	2%	?
CCn1c(SCC(=O)NC(=O)NC(C)(C)C)nc2ccccc21	1%	1%	9.5µM*	3%	16%
O=c1c2ccccc2ncn1Cc1ccc(Cl)cc1	-3%	-10%	0%	11%	6%
O=c1/c(=C\c2ccc(O)cc2)sc2nc(-c3ccccc3)c(-c3ccccc3)n12	/	-8%	-3%	-16%	7%
COc1cccc(C(=O)Nc2ccc(C3CC3(Cl)Cl)cc2)c1 (stereo not given)	11µM*	-10%	-8%	2%	21%
Cc1ccc(NC(=O)/C(Cl)=C/c2ccccc2)cc1C	2%	?	-2%	-12%	10µM*
CCOC(=O)C1=CCCN(S(=O)(=O)c2ccc(C)cc2)C1	/	/	-16%	/	/
COC(=O)C(Cc1ccc(O)cc1)NC(=O)Cn1cc(C)c(=O)[nH]c1=O (stereo not given)	/	/	2%	/	/
CCc1nnc(NC(=O)c2ccc(S(=O)(=O)N(C)Cc3ccccc3)cc2)o1	/	?	-22%	31%	0.13µM*
S=C(NNc1nc(Nc2ccccc2)nc(N2CCCCC2)n1)NC1CCCCC1	-3%	13µM*	-8%	18%	4.5µM*
COc1ccccc1NC(=O)c1cc2cc(Br)ccc2cc1O	/	8.9µM*	-27%	?	?
S=C(NCc1ccco1)Nc1ccccc1Cl	?	16%	-18%	?	10µM*
CCCCNc1nc(C)nc2c1nc(-c1ccccc1)n2CCCN(C)C	?	-3%	/	33%	0%
CN(CC(=O)O)Cc1c[nH]c2ccccc12	19%[13.5 µM]	/	/	/	/
COC(=O)[C@@]12C[C@@H](CC(=O)NCCCCc3ccccc3)C(=O)N(Cc3cccc4ccccc34)C1=CCC(C)(C)C2	/	/	1%	/	/
CC(C)OCCCNC1=C(Cl)C(=O)c2ccccc2C1=O	/	?	-5%	?	-43%
Cc1ccc(C)c(S(=O)(=O)N2C(=S)NC(=O)C2CC(C)C)c1 (stereo not given)	-5%	2%	0%	12%	-2%
SMILES	ALDH1A1 block	Gal4-VP16 FLuc	PLK1 PBD block	Sfp inh	RORg inh
Cc1cc(C(=O)O)c(C)n1-c1ccccc1	?	10%	-2%	21%	-23%
COC(=O)C(NC(=O)c1ccco1)(Nc1ccc(Br)cn1)C(F)(F)F (stereo not given)	15%	5%	-1%	20%	18%
CCOC(=O)c1ccc(N2C(=O)c3cccc4c(C(=O)O)ccc(c34)C2=O)cc1	/	-2%	0%	-9%	28%[1.91 µM]
O=S(=O)(O)c1ccc(NN(c2c(O)ccc3ccccc23)S(=O)(=O)O)cc1	8%[13.5 µM]	/	/	/	/
COc1ccccc1NC(=S)NN=C(C)c1ccccn1	/	/	-10%	/	/
Cc1cccc(-n2ncc3c(NCc4ccco4)ncnc32)c1	?	4%	-16%	1%	?
Cc1ccc2[nH]c3c(=S)nc[nH]c3c2c1	2%	?	-26%	3%	13µM*
C=CCn1c(SCc2cc(C(C)=O)ccc2OCC)nc2ccccc2c1=O	2.2µM*	-8%	-3%	-12%	17%
O=C(COC(=O)/C=C/c1cccc(F)c1)NC(=O)NCc1ccccc1	/	/	-1%	/	/
Cc1ccccc1C1C(C#N)=C2N=C(N)c3c(sc4c3CCCCC4)N2C2=C1C(=O)CC(C)(C)C2 (stereo not given)	7.1µM*	?	-11%	4%	13µM*
Cn1ccc(C(=O)Nc2sc3c(c2C(N)=O)CCCCC3)n1	/	?	?	32µM*	?
CC(C)c1nc2ccccn2c1NC1CCCCC1	?	?	-14%	2%	5µM*
COc1cc(C(=O)Nc2ccc3nc(N4CCN(C)CC4)cc(C)c3c2)cc(OC)c1OC	/	-3%	-9%	-3%	?
CC(=O)N1CCC(=NNS(=O)(=O)c2cccc([N+](=O)[O-])c2)CC1	11µM*	-2%	-20%	-27%	16%
COC(=O)COc1ccc(/C=C2/SC(=O)N(CC(=O)N3CCCC3)C2=O)cc1Br	-2%	-3%	-4%	13%	0%
COC(=O)c1ccc(NC(=O)CSc2nccn2CCc2ccccc2)cc1	20µM*	?	-10%	14%	-1%
CC(C)CN(C(=O)COC(=O)c1ccc2c(c1)NC(=O)CS2)C1CCS(=O)(=O)C1 (stereo not given)	40µM*	14%	21µM*	50µM*	-4%
O=C(NC(=S)N1CCN(c2ccc(C(F)(F)F)cc2[N+](=O)[O-])CC1)c1cccs1	-7%	?	-8%	31%	0.11µM*

High-throughput results deposited in PubChem BioAssay by National Center for Advancing Translational Sciences (NCATS).
